{
  "source": "ChEMBL document CHEMBL4513216",
  "about": "“Probing the Open Global Health Chemical Diversity Library for Multistage-Active Starting Points for Next-Generation Antimalarials” (ACS Infect Dis, 2020)",
  "note": "Hit rate of the full screen: of about 68,000 compounds, about 2,700 (4%) showed an effect of 50% or more. The full list was thinned out, with strong results kept by preference.",
  "data": [
    {"system": "Plasmodium berghei", "test": "Screen against P. berghei liver stage (PbLuc), transformed with Luciferase, at 2uM", "assay_type": "functional, HepG2", "settings": "tested at 2 uM", "units": {"INHIBITION": "%"}, "values": [
      {"molecule": "CC(C)S(=O)(=O)NCC(Cc1cccc(F)c1)N1CCNC1=O", "note": "(configuration not stated)", "INHIBITION": 53.44},
      {"molecule": "CCS(=O)(=O)CCN1CCCC1c1noc(C2CC2)n1", "note": "(configuration not stated)", "INHIBITION": 51.21},
      {"molecule": "Cn1c(CC2CCS(=O)(=O)C2)nnc1SCCOc1cccc(Cl)c1", "note": "(configuration not stated)", "INHIBITION": 42.62},
      {"molecule": "Cc1cc(NC(=O)C(C)N2CCN(c3nc(C)ns3)CC2)on1", "note": "(configuration not stated)", "INHIBITION": 22.29},
      {"molecule": "O=C(c1nc(Cc2c[nH]c3ccccc23)no1)N1CCCC1", "INHIBITION": 70.87},
      {"molecule": "COc1cc(N2C[C@H]3CN(Cc4ccccn4)C[C@H]3C2)ncn1", "INHIBITION": -37.2},
      {"molecule": "COCCc1noc(CN2CCCCC2Cn2cc(C)cn2)n1", "note": "(configuration not stated)", "INHIBITION": 3.3},
      {"molecule": "Cc1cc(CN(C)C(=O)C2CC(c3cccc(F)c3)=NO2)no1", "note": "(configuration not stated)", "INHIBITION": -30.08},
      {"molecule": "O=C(O)c1ccccc1C1CCN(C2CCN(c3ccccc3)CC2)C1", "note": "(configuration not stated)", "INHIBITION": 38.67},
      {"molecule": "NCC1(c2cccc(C(F)(F)F)c2)CC1", "INHIBITION": 74.11},
      {"molecule": "Cc1ccc(C)c(OCC(=O)NC2CCN(c3ccccn3)CC2)c1", "INHIBITION": 63.89},
      {"molecule": "Cc1cccc(OCCNC(=O)C(C)S(=O)(=O)c2ccccn2)c1", "note": "(configuration not stated)", "INHIBITION": -27.59},
      {"molecule": "OC1(CN2CCC(Oc3cccc(C(F)(F)F)c3)CC2)CCNC1", "note": "(configuration not stated)", "INHIBITION": -16.56},
      {"molecule": "CCc1nc(C2CCCN2CCCS(N)(=O)=O)no1", "note": "(configuration not stated)", "INHIBITION": 22.29},
      {"molecule": "Cc1noc(CN2CCCC(Cn3nc(C)nc3C)C2)n1", "note": "(configuration not stated)", "INHIBITION": 72.31},
      {"molecule": "CN1CCN(C(=O)c2cn(Cc3ccccc3)c3ncccc23)CC1", "INHIBITION": 46.61},
      {"molecule": "CC(C)Cn1cncc1-c1nc2c([nH]1)CC(C)(C)CNC2=O", "INHIBITION": -54.78},
      {"molecule": "COC(=O)c1cccc(C(=O)N2CCN(C(=O)N(C)C)CC2(C)C)c1", "INHIBITION": 7.42},
      {"molecule": "Cn1cccc1C(=O)NS(=O)(=O)c1cnn(-c2ccccc2F)c1", "INHIBITION": 25.21},
      {"molecule": "CCn1cc(NC(=O)c2cccc(OCC(F)(F)F)n2)cn1", "INHIBITION": -44.13},
      {"molecule": "Cc1nc(N2CCC(CN3CCCC3)CC2)c2cnn(C)c2n1", "INHIBITION": 7.08},
      {"molecule": "COC(=O)c1ccc(Cl)c(NS(=O)(=O)c2cnn(C)c2)c1", "INHIBITION": 50.48},
      {"molecule": "COCCSCC(=O)NCc1ccc(N(C)C)nc1", "INHIBITION": 1.8},
      {"molecule": "CCc1nccn1C1CCCN(C(=O)Cc2ccc(OC)c(F)c2)C1", "note": "(configuration not stated)", "INHIBITION": 29.71},
      {"molecule": "CC(C)Nc1cccc(CNC(=O)N2CCCC2)c1", "INHIBITION": -24.87},
      {"molecule": "Cc1cccc(N2CC(c3nnc(N)s3)CC2=O)c1", "note": "(configuration not stated)", "INHIBITION": 52.23},
      {"molecule": "Cc1c(Cl)cc(C(=O)N(CCO)Cc2nccn2C)cc1Cl", "INHIBITION": 55.84},
      {"molecule": "CC(C)NC(=O)C1CN(C(=O)N2CCCC2)CC12CCOCC2", "note": "(configuration not stated)", "INHIBITION": 17.51},
      {"molecule": "CC(=O)N(Cc1noc(C)n1)C1CCN(Cc2ccncc2Cl)C1", "note": "(configuration not stated)", "INHIBITION": 53.72},
      {"molecule": "Cn1nc(C(C)(C)C)cc1NC(=O)Cn1ccnc1", "INHIBITION": -24.02},
      {"molecule": "Fc1cccc(Cl)c1Cn1ncnc1CSCCN1CCCC1", "INHIBITION": 2.76},
      {"molecule": "CN(C)CCOC1CC2(CCN(c3cnccn3)CC2)c2ccccc21", "note": "(configuration not stated)", "INHIBITION": 20.21},
      {"molecule": "CCc1ccc(C2NCCc3cc4c(cc32)OCCO4)cc1", "note": "(configuration not stated)", "INHIBITION": -5.98},
      {"molecule": "Cc1nsc(NC(=O)N2CCC(C(C)(C)O)CC2)n1", "INHIBITION": -0.55},
      {"molecule": "CN(CCc1ccccc1)C(=O)c1cc(CN2CCC(O)CC2)on1", "INHIBITION": -10.41},
      {"molecule": "COCCC(=O)NCCCOC1CCCc2ccccc21", "note": "(configuration not stated)", "INHIBITION": -15.49},
      {"molecule": "COc1ccc(OCc2cc(C(=O)N3CC=CC3)n[nH]2)c(Cl)c1", "INHIBITION": 27.77},
      {"molecule": "CN(C)[C@@H]1CN(C(=O)Cc2ccsc2)[C@@H]2CCCO[C@H]12", "INHIBITION": 16.63},
      {"molecule": "O=C(CCc1cc(F)ccc1F)NS(=O)(=O)c1ccc2c(c1)OCCO2", "INHIBITION": 66.28},
      {"molecule": "Cc1cccc(-c2ccc3nc(C4CCN(CC5CC5)CC4)nn3c2)c1", "INHIBITION": -48.77},
      {"molecule": "Cc1nnc(N2CCOC(C)(C(=O)N(C)C)C2)c2ccccc12", "note": "(configuration not stated)", "INHIBITION": 29.68},
      {"molecule": "O=C(c1ccoc1)N1CC[C@H]2OCC[C@@]2(COc2ncccc2F)C1", "INHIBITION": 30.79},
      {"molecule": "CCN(CC)C(=O)CN(C)CCn1nc2ccccn2c1=O", "INHIBITION": 8.88},
      {"molecule": "Cc1cccc(N(C)Cc2cc(=O)n3oc(C)cc3n2)c1", "INHIBITION": 4.91},
      {"molecule": "Cc1cc(C)n(CC2CCCN2CC(=O)Nc2nncs2)n1", "note": "(configuration not stated)", "INHIBITION": 37.08},
      {"molecule": "CN1CCC(NC(=O)Nc2cnn(-c3ccccc3Cl)c2)C1=O", "note": "(configuration not stated)", "INHIBITION": 15.75},
      {"molecule": "COc1ccc(N2CCC(N3CCOC(C(F)(F)F)C3)CC2)cc1", "note": "(configuration not stated)", "INHIBITION": 10.95},
      {"molecule": "CC(=O)N(Cc1ncc(C)o1)C1CCN(Cc2cccnc2)C1", "note": "(configuration not stated)", "INHIBITION": 41.72},
      {"molecule": "Cc1[nH]c2ccccc2c1-c1ccnc(N[C@H](CO)CC(C)C)n1", "INHIBITION": -48.87},
      {"molecule": "CCN(CC(=O)N(C)C)C(=O)c1ccc(-c2nc(C)cs2)cc1", "INHIBITION": 53.81},
      {"molecule": "CCc1nc2c(NCC3COc4cc(OC)ccc4C3)ncnc2o1", "note": "(configuration not stated)", "INHIBITION": 23.17},
      {"molecule": "CC1(C)CN(C(=O)Nc2cc(C(F)(F)F)c[nH]c2=O)CCO1", "INHIBITION": 33.92}
    ]}
  ]
}
